Assay outcomes from PubChem BioAssay.
Only some compounds are listed: those with a hit (about 2.2% of all), similar ones and a draw of the others.
aSyn 5UTR inh – MLPCN primary screen, SNCA 5' untranslated region; inhibition, % (tested at 7.5 µM); 300,000 tested, 0.82% active; AID 1813; alpha-synuclein 5'UTR reporter, inhibitor activity; in the data active = inhibition above about 60%;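 also: H4 neuroglioblastoma cells stably carrying SNCA 5'UTR luciferase fusion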
APP 5UTR inh – APP translation inhibition; SH-SY5Y APP 5'UTR-luciferase reporter, luminescence; inhibition, % at 2 µM; 190,000 tested, 0.82% active;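 active = inhibition above a set limit, derived from the sample mean plus 3 SD, cut at about 45% in these data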
BaF3 parental – parental Ba/F3 viability inhibition as JAK2V617F counter-screen. 220,000 tested, 1.1% active. CellTiter-Glo ATP luminescence. inhibition, % at 5.6 µM;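 active = inhibition above a per-campaign cutoff, the mean inhibition of all tested compounds plus 3 SD, cut at about 27% in these data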
KLF5 inhibitor – inhibitors of KLF5 expression | DLD-1 KLF5 promoter-luciferase reporter, luminescence | inhibition, % at 5 µM | 290,000 tested, 0.23% active | AID 1700;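 active = inhibition above a per-plate limit of that plate's mean compound inhibition plus 3 SD, cut at about 60% in these data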;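 also: higher means less KLF5 promoter-driven luciferase light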
IEC-6 cytotox – kills IEC-6 intestinal cells in KLF5 counter-screen. inhibition, % at 5 µM. AID 1825. 290,000 tested, 0.78% active. IEC-6 cytotoxicity, luminescence viability
Ba/F3 V617F tox – lowers viability of Ba/F3 cells expressing EpoR and JAK2V617F | ATP luminescence | inhibition, % at 5.6 µM | 220,000 tested, 1.1% active | AID 1446;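 active = inhibition above the campaign mean plus 3 SD over all tested compounds, cut at about 24% in these data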;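 also: cytokine-independent growth of Ba/F3 cells driven by EpoR plus mutant JAK2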
IEC-6 cytotox cf – confirmation of cytotoxic compounds in rat IEC-6 intestinal epithelial cells. IEC-6 rat intestinal epithelial viability, luminescence. inhibition, % at 5 µM. shares compounds with IEC-6 cytotox. 1,900 tested, 63% active
Hits are given with their value; 0 = inactive; - = no result shown. Rule as the data show it, unless noted: active = inhibition above about 22%; inactive = the rest.

SMILES | aSyn 5UTR inh | APP 5UTR inh | BaF3 parental | KLF5 inhibitor | IEC-6 cytotox | Ba/F3 V617F tox | IEC-6 cytotox cf
O=C(O)CCCCn1c(SCc2ccccc2Cl)nc2ccsc2c1=O | 0 | 0 | 0 | 0 | 0 | 0 | -
COc1ccc(NS(=O)(=O)c2ccc(-c3cnc(C4CC4)o3)cc2)cc1OC | 0 | - | - | 0 | 50 | - | 39
CC(=O)Nc1ccc(NC(=O)c2nc(S(=O)(=O)Cc3ccccc3)ncc2Cl)cc1 | 0 | - | - | 0 | 26 | - | 0
CC(=O)c1cccc(NS(=O)(=O)c2cc(-c3cnc(C4CC4)o3)ccc2C)c1 | 0 | - | - | 0 | 41 | - | 31
Cc1ccc2[nH]c3c(NCc4ccccc4)ncnc3c2c1 | 0 | - | - | 0 | 30 | - | 0
COc1ccc(C2=Nn3c(nnc3-c3ccc(OC)cc3)SC2)cc1 | 99.7 | 93.4 | 75.6 | 0 | 81.9 | 64.0 | 58.2
CCOC(=O)N1CCN(C(=O)/C(=C\c2cccs2)NC(=O)c2cccs2)CC1 | 0 | 0 | 0 | 0 | 0 | 0 | -
O=C1NC(c2ccc(Br)cc2)Nc2ccccc21 (configuration not stated) | 0 | - | - | 0 | 33 | - | 33
O=S(=O)(Nc1ccc(F)cc1Cl)c1ccc(-c2cnc(C3CC3)o2)cc1 | 68 | - | - | 0 | 82 | - | 52
COc1cc2c(cc1OC)C(c1cc(Br)ccc1F)N(C(=O)CCl)CC2 (configuration not stated) | 0 | - | - | 0 | 0 | - | -
CCOC(=O)c1cc(-c2ccc(C)o2)n[nH]1 | 0 | 0 | 0 | 0 | 0 | 0 | -
NC(=O)c1c(NC(=O)c2cccnc2Cl)sc2c1CCCC2 | 0 | 0 | 0 | 0 | 0 | 0 | -
O=C(Nc1ccc(N2CCN(C(=O)c3cccs3)CC2)cc1)c1ccc([N+](=O)[O-])o1 | 106 | - | - | 0 | 101 | - | 96
Cc1cc(C(=O)NC2CCCc3c2cnn3-c2ccc(C)c(C)c2)nc(C)n1 (configuration not stated) | 0 | - | - | 0 | 0 | - | -
COc1ccccc1CN(CC(=O)NCc1ccc(F)cc1)C(=O)c1csnn1 | 0 | - | - | 0 | 0 | - | -
COc1ccc(-c2nc(CCl)cs2)cc1 | 0 | 0 | 0 | 0 | 0 | 0 | -
CCOc1ccc(S(=O)(=O)Nc2cc(SCC(=O)O)c(O)c3ccccc23)cc1 | 0 | - | - | 0 | 49.4 | - | 0
Cc1ccc(S(=O)(=O)/N=C2/C=C(Sc3ncn[nH]3)C(=O)c3ccccc32)cc1 | - | 64 | 72 | 0 | 26 | 73 | 0
CC1CCCCN1Cc1c(O)ccc2c(=O)c(-c3ccccc3)coc12 (configuration not stated) | 0 | - | - | 0 | 0 | - | -
C[n+]1ccccc1/C=C1\Sc2ccccc2N1CCO | 0 | - | - | 0 | 0 | - | -
CCNc1ccc(C(=O)OCC)cc1NC(=O)c1cccc(N(C)C)c1 | 0 | 81 | 77 | 0 | 64 | 82 | 58
COCCN(C(=O)Nc1ccccc1OC)c1nc2ccccc2s1 | 0 | - | - | 0 | 45 | - | 31
O=C(Nc1ccc(N2CCOCC2)cc1)c1ccc([N+](=O)[O-])o1 | 0 | - | - | 0 | 79 | - | 25
CN(CC1CCCO1)S(=O)(=O)c1ccc(C(=O)Nc2nc(-c3ccccn3)cs2)cc1 (configuration not stated) | - | 74 | 61 | 0 | 57 | 70 | 52
c1ccc(-c2nnc3n2CCCC3)cc1 | 0 | 0 | 0 | 0 | 0 | 0 | -
SMILES | aSyn 5UTR inh | APP 5UTR inh | BaF3 parental | KLF5 inhibitor | IEC-6 cytotox | Ba/F3 V617F tox | IEC-6 cytotox cf
COc1cccc(NC(=S)N(CCCN2CCOCC2)C(C)c2cc3cccc(OC)c3o2)c1 (configuration not stated) | 0 | 0 | 0 | 0 | 0 | 0 | -
Cc1ccc(-c2cnc(C3CC3)o2)cc1S(=O)(=O)Nc1ccccc1 | 0 | - | - | 0 | 38 | - | 47
COc1ccccc1CC(=O)Nc1cccc(S(=O)(=O)N2CCOCC2)c1 | 0 | - | - | 0 | 0 | - | -
COc1ccccc1NS(=O)(=O)c1ccc(-c2cnc(C3CC3)o2)cc1 | 0 | - | - | 0 | 84 | - | 55
CC[n+]1ccccc1/C=C/c1ccc(N(C)C)cc1 | 0 | 0 | 76 | 0 | 22 | 99 | 23
Cc1occc1C(=O)O/N=C(\N)c1ccc(Cl)cc1 | 0 | - | 0 | 0 | 0 | 0 | -
O=c1[nH]c(/C=C2\C=Nc3ccccc32)c(O)n1Cc1ccccc1F | 0 | 63.4 | 66.7 | 0 | 40.6 | 98.6 | 37.0
CCC(=O)Nc1nc2ccccc2n1CCN(C)C | 0 | 0 | 0 | 0 | 0 | 0 | -
CCOC(=O)c1ccc(NC(=O)Nc2ccon2)cc1 | 64 | - | 88 | 0 | 87 | 88 | 65
O=C(/C=C/c1ccco1)OCC(=O)c1cccc([N+](=O)[O-])c1 | 0 | - | - | 0 | 0 | - | -
O=C(NCc1ccccc1)c1c(Cl)nc(Cl)c(Cl)c1Cl | 99 | - | - | 0 | 23 | - | 0
Cc1ccc(OCC(=O)Nc2ccc(S(=O)(=O)N3CCOCC3)cc2)c(Br)c1 | 0 | - | - | 0 | 0 | - | -
CCC(C)c1ccc(NC(=O)Nc2cnccn2)cc1 (configuration not stated) | 0 | - | - | 0 | 79 | - | 55
CCCNC(=O)CCn1nc(-c2ccc(C)cc2)c2ccccc2c1=O | 0 | - | - | 0 | 0 | - | -
O=c1[nH]c(/C=C/c2ccccc2Cl)nc2ccccc12 | 0 | - | - | 0 | 39 | - | 24
CN1C[C@@H]2C[C@@H](C3=Cc4cc(Cl)ccc4OC3)N3CCC[C@@]23C1=O | 0 | 0 | 0 | 0 | 0 | 0 | -
CC(=O)Nc1ccc(/C(C)=N\NC(=O)c2ccc(-c3ccccc3)cc2)cc1 | 96 | 0 | 82 | 0 | 26 | 88 | 0
O=C(CSc1cccc[n+]1[O-])CSc1cccc[n+]1[O-] | 0 | 0 | 0 | 0 | 55 | 0 | 0
CN1CC[C@@]2([C@@]34CCN(C)C3Nc3ccccc34)c3ccccc3NC12 (some centres not stated) | 0 | - | - | - | - | - | -
O=c1[nH]n(Cc2ccccc2)c(=O)c2ccccc12 | 0 | 0 | 0 | 0 | 31 | 0 | 38
CCCCNC(=O)CSc1nnc(Cc2ccccc2)n1CC1CCCO1 (configuration not stated) | 0 | 0 | 0 | 0 | 0 | 0 | -
Cc1cccc(N(C)S(=O)(=O)c2ccc(-c3cnc(C4CC4)o3)cc2)c1 | 97 | - | - | 0 | 91 | - | 65
O=C(CCl)N1CCCC1c1ccc2c(c1)OCCO2 (configuration not stated) | 0 | - | - | 0 | 78 | - | 24
CCCN1CCC(NCc2cn(C)nc2-c2ccc(Oc3ccccc3)cc2)CC1 | 0 | - | 67 | 0 | 36 | 53 | 43
CCCCOc1ccccc1C(=O)NNC(=S)NC(=O)c1ccccc1[N+](=O)[O-] | 0 | - | - | 0 | 25 | - | 0
CCCCC(NC(C)=O)c1nc2ccccc2[nH]1 (configuration not stated) | 0 | 0 | 0 | 0 | 0 | 0 | -
Cc1ccc(/C=C2\SC(=O)N(CCC(=O)N3CCN(C)CC3)C2=O)cc1 | 0 | - | - | 0 | 0 | - | -
CCOC(=O)c1c(NC(=O)c2ccc(S(=O)(=O)N3CCOCC3)cc2)sc2c1CC(C)(C)NC2(C)C | 0 | - | - | 0 | 0 | - | -
CC(=O)Nc1ccc2nc(NC(=O)c3ccc([N+](=O)[O-])o3)sc2c1 | 0 | - | - | 0 | 56 | - | 0
COCCNC(=O)C(c1ccncc1)N(C(=O)Cn1nnc2ccccc21)c1ccc(OC)cc1 (configuration not stated) | 0 | 0 | 0 | 0 | 0 | 0 | -
